# NSD2 HMT inh: blocks human histone methyltransferase NSD2 | NSD2 peptide methylation, AlphaScreen, 120 min | inhibition, % at 12.5 µM | hit rate 0.54% among 310,000 | AID 743445; in the data active means inhibition above about 50%
# Target sequence (O96028 whole entry, looked up): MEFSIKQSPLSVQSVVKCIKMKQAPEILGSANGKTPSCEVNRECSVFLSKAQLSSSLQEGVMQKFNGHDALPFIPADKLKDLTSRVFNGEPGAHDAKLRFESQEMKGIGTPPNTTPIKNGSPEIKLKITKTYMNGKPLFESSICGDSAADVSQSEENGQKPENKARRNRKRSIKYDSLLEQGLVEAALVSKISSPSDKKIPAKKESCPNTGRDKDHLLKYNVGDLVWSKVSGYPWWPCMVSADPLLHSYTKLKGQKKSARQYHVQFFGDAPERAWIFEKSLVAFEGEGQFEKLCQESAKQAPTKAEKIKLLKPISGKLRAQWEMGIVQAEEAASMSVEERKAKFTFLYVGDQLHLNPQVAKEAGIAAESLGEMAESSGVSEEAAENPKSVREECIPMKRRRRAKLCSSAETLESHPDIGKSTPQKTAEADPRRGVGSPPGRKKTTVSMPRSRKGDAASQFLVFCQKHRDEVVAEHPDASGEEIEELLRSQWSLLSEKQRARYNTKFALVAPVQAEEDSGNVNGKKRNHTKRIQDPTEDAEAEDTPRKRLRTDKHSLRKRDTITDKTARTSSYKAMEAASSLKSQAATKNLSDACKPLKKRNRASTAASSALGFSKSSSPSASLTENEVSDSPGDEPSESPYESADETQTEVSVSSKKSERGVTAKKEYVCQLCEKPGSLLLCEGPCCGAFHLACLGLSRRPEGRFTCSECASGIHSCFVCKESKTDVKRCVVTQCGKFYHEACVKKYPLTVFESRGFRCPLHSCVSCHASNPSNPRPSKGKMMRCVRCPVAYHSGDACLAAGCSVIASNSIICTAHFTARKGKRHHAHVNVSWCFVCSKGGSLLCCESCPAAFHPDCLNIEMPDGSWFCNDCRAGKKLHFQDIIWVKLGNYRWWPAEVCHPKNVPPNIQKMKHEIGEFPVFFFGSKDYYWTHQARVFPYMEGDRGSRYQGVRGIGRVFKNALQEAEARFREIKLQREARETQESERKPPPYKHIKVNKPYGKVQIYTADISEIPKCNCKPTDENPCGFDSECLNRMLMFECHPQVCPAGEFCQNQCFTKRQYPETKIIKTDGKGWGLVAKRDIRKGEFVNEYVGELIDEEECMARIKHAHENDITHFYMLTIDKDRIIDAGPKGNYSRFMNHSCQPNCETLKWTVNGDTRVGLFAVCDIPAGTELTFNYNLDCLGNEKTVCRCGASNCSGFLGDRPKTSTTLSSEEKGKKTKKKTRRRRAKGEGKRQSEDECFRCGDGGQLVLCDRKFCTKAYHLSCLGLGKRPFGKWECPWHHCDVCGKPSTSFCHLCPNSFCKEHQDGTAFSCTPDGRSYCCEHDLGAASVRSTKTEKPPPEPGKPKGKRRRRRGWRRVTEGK
# SUMO HTRF inh: SUMOylation inhibition | P63279 | HTRF SUMOylation assay, SAE1/SAE2 + UBC9, in vitro | inhibition, % at 35 µM | hit rate 0.36% among 290,000 | AID 2006; in the data active means inhibition above about 50%, passing the limit was not always enough; inconclusive means no clear call, values can overlap the other calls
# SIRT5 inh: blocks human SIRT5 desuccinylation of peptide. Q9NXA8. Purified SirT5, succinyl-peptide AMC, trypsin-coupled fluorescence. inhibition, % at 15 µM. hit rate 1.1% among 330,000. AID 652115; in the data active means inhibition above about 15%; inconclusive means no clear call, values can overlap the other calls
# CASP6 VEID inh: inhibitors of human caspase-6; P55212; purified caspase-6, Z-VEID-R110 cleavage fluorescence; inhibition, % at 12.5 µM; hit rate 0.53% among 350,000;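 active means mean inhibition across replicates at least about 35%, with every replicate also reaching that limit, limit read from the data; inconclusive means only one of the two criteria met; inactive means neither criterion met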;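 further: 0% = median of neutral control wells and 100% = no fluorescence left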
# * marks the source's active call; other numbers are inactive results; ? = inconclusive; · = no result given; ! = not confirmed by another sample. An excerpt weighted towards active compounds, which were near 1.6% of everything screened.
SMILES,NSD2 HMT inh,SUMO HTRF inh,SIRT5 inh,CASP6 VEID inh
O=S(=O)(/C=C/c1ccccc1)Nc1ccc(N2CCOCC2)cc1,4,27,·,·
Cc1ccccc1S(=O)(=O)N1[C@@H]2CNC[C@H]1[C@@H]2c1ccc(-c2ccc(C#N)cc2)cc1,·,·,-5,40*
O=C(Nc1cc(F)ccc1F)N1C[C@H]2[C@@H](c3ccccc31)[C@H](CO)N2CC1CCCC1,·,·,-3,·
COc1ccc2c(c1)-c1nc(/N=C/c3c(O)ccc4ccccc34)sc1CC2,·,57*,-6,8
C/C=C/c1ccc([C@H]2[C@@H](C#N)N(c3nc(CC)cs3)[C@@H]2CO)cc1,·,·,-1,0
COc1ccc(NC(=O)Nc2ccc3c(c2)C(=O)N([C@@H](C)CO)C[C@@H](C)[C@@H](CN(C)Cc2ccc(C(F)(F)F)cc2)OCCCC[C@@H](C)O3)cc1,·,·,17*,1
O=C(C[C@H]1C[C@@H]2c3cc(NS(=O)(=O)c4ccc(F)cc4)ccc3O[C@@H]2[C@@H](CO)O1)NCc1ccc(Oc2ccccc2)cc1,·,·,15*,0
COc1ccccc1NCC(=O)Nc1cc(S(=O)(=O)N2CCOCC2)ccc1N1CCOCC1,-2,-4,1,4
C/C=C/c1ccc([C@H]2[C@@H](CO)N(C(=O)C3CCCC3)C23CN(C(=O)NC(C)C)C3)cc1,·,·,1,2
C[C@H](CO)N1C[C@H](C)[C@H](CN(C)Cc2ccccc2)Oc2cc(/C=C/c3ccccc3)ccc2S1(=O)=O,·,·,21*,-2
Cc1ccc(S(=O)(=O)N(C)C[C@@H]2Oc3cc(C#Cc4ccncc4)ccc3S(=O)(=O)N([C@H](C)CO)C[C@H]2C)cc1,·,·,16*,2
CN(C)c1ccc(/C=C2\N=C(C(C)(C)C)OC2=O)cc1,2,0,18*,0
O=C(CN1C(=O)COc2ccccc21)NNC(=O)Nc1ccccc1F,11,13,26*,4
CC1CCCCC12NC(=O)N(Cc1cc(=O)n3ccsc3n1)C2=O (configuration not stated),-124,13,7,42*
COc1cccc(S(=O)(=O)N[C@H]2C=C[C@H](CC(=O)NCc3ccc(Cl)cc3)O[C@H]2CO)c1,·,·,2,-1
O=C(O)c1c2c(nc3ccc(S(=O)(=O)N4CCC(C(=O)NC5CCCCCC5)CC4)cc13)CCCC2,8,28,5,43*
CC1(C)CC(=O)C(N=Nc2ccc(F)cc2)=C(O)C1,26,17,30*,-1
O=C(CSc1n[nH]c(=O)n1Cc1ccco1)Nc1ccccc1,-1,21,15*,-2
COc1ccc(NC(=O)N2C[C@H](O)COC[C@@H]3O[C@@H](CC(=O)N4CCOCC4)CC[C@H]32)cc1,·,·,0,-1
Cc1cc(SCC(=O)c2ccc3c(c2)OCO3)nc2ccccc12,-5,-17,·,·
CN1C(=O)CC(Sc2ccccc2C(=O)O)C1=O (configuration not stated),-2,10,-4,35*
C[C@H](CO)N1C[C@H](C)[C@H](CN(C)Cc2ccccc2F)Oc2cc(C#CC3CC3)ccc2S1(=O)=O,·,·,43*,-1
CO[C@@H]1CN(C)C(=O)c2ccc(NC(=O)c3ccccc3)cc2OC[C@@H](C)N(C)C[C@H]1C,·,·,0,3
COc1ccc(NC(=O)CSc2nnc3ccc(-c4cccnc4)nn23)cc1,0,·,2,1
CC1CN(C)C(C)CC1OC(=O)C(c1ccccc1)c1ccccc1 (configuration not stated),11,·,0,-2
SMILES,NSD2 HMT inh,SUMO HTRF inh,SIRT5 inh,CASP6 VEID inh
C[C@H]1CN([C@@H](C)CO)C(=O)c2cc(-c3ccncc3)cnc2O[C@@H]1CN(C)C(=O)c1ccc(F)cc1,·,·,2,-1
C[C@@H]1CN([C@@H](C)CO)C(=O)CCCn2nncc2CO[C@H]1CN(C)C(=O)C1CCCCC1,·,·,29*!,2
CN(CC(=O)Nc1ccc(Cl)c(Cl)c1)C(=O)c1ccccc1SCC(=O)N1CCCC1,-5,·,·,1
CCc1ccccc1NC(=O)C(CC)Sc1nc2cc3c(cc2c(=O)n1Cc1ccco1)OCO3 (configuration not stated),11,9,·,·
C[C@H](CO)N1C[C@H](C)[C@H](CN(C)S(=O)(=O)c2cccs2)OCCCC[C@H](C)Oc2ccc(NC(=O)Nc3ccccc3)cc2C1=O,·,·,5,1
COc1ccccc1C(=O)Nc1ccc2ccccc2c1,·,·,4,-2
Nc1nc(N)c(N=Nc2ccc(S(N)(=O)=O)cc2)c(=O)[nH]1,-1,14,0,1
O=C(NCc1ccc2c(c1)OCO2)C(=O)NCC1OCCN1S(=O)(=O)c1ccc(Cl)cc1 (configuration not stated),-1,-1,22*,0
C=CCNc1nnc(Cl)c2ccccc12,7,-11,26*,-1
COCC(=O)N1CC2(CN(C(=O)c3cccnc3)C2)c2c([nH]c3cc(OC)ccc23)[C@@H]1CO,·,·,-1,-1
CCC1=NN2C(=N)/C(=C\c3cccn3-c3ccc(Cl)cc3)C(=O)N=C2S1,9,17,1,0
C[C@H](CO)N1C[C@H](C)[C@@H](CN(C)Cc2ccc(-c3ccccc3)cc2)Oc2cc(C#C[C@@H](C)O)ccc2S1(=O)=O,·,·,-2,-1
CC(C)C#Cc1ccc2c(c1)O[C@H](CN(C)Cc1ccccc1)[C@H](C)CN([C@H](C)CO)S2(=O)=O,·,·,16*,-1
C[C@H]1CN([C@@H](C)CO)C(=O)c2cccc(NS(=O)(=O)c3cccs3)c2O[C@@H]1CN(C)C(=O)Nc1ccc(F)cc1,·,·,-5,6
O=C(Oc1ccc2ccc(O)cc2c1)c1ccccc1F,2,·,·,·
O=C(c1ccc(F)cc1)N1CC(=O)N2[C@@H](CO)[C@H](c3ccc(C#CCC4CCCC4)cc3)[C@@H]2C1,·,·,16*,·
Cn1c(SCC(=O)c2cc(Cl)c(Cl)s2)nnc1-c1ccco1,-4,23,4,52*
CN(C)CCCn1c(N)c(C#N)c2nc3ccccc3nc21,7,103*,-36,-11
COc1ccc(-c2cc(-c3ccccc3)n3ncnc3n2)cc1,-7,53*,·,·
O=C(NC1CCS(=O)(=O)C1)c1cccc(Br)c1 (configuration not stated),0,·,17*,-1
CCCC(=O)Nc1ccc2c(c1)OC[C@H](C)N(C(=O)c1ccncc1)C[C@@H](C)[C@@H](OC)CN(C)C2=O,·,·,-3,-1
Cc1ccc(-c2cc(-c3ccccc3O)nc(N/N=C/c3cccnc3)n2)cc1,-1,53*,-3,-3
C[C@@H]1CCCCO[C@@H](CN(C)Cc2ccc(C(F)(F)F)cc2)[C@@H](C)CN([C@H](C)CO)C(=O)c2cc(NS(=O)(=O)c3ccccc3)ccc2O1,·,·,1,15
O=C(Cc1ccccn1)NCC[C@H]1CC[C@H](NS(=O)(=O)c2ccc(F)cc2)[C@@H](CO)O1,·,·,-3,0
